Assay outcomes deposited in PubChem by NMMLSC.
MEKK3 PB1 HTS – modulators of MEKK3-MEK5 PB1 binding, primary screen, biochemical, wildtype MEKK3, multiplex bead flow cytometry, Alexa488-MEK5; Mitogen-activated protein kinase kinase kinase 3 (Homo sapiens), Q99759; bead-based flow cytometry, Alexa488-MEK5 binding to MEKK3; actives lie on both sides; 0 = blocked by unlabeled MEK5, 100 = vehicle; 290,000 compounds, 1.4% hits; binding response (% of control), % at 10 µM;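 active means binding response more than 3 SD above or below the average of its plate-row segment, actives on both sides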;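 further: Alexa488 bead fluorescence after subtracting the streptavidin-only scavenger bead signal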
Target sequence (Q99759 whole entry, looked up): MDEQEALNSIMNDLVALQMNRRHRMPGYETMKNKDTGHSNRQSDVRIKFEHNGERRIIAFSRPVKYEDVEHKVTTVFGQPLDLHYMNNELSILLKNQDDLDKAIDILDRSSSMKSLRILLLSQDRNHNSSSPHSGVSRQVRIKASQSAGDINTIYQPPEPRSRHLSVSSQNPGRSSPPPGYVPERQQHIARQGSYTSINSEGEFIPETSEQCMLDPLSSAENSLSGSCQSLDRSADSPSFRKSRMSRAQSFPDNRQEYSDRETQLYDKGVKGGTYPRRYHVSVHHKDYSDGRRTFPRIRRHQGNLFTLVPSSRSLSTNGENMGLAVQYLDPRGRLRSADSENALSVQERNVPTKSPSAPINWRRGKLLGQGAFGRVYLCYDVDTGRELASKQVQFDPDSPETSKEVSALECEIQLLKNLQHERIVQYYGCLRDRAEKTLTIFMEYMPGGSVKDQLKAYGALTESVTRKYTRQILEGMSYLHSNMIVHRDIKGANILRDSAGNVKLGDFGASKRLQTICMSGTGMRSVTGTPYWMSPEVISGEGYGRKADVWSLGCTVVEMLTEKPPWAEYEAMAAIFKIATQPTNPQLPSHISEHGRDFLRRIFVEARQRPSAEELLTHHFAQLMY
GRK2 inh – compounds blocking aptamer binding on GRK2 – biochemical, human GRK2, bead flow cytometry, HTS, primary screen | Beta-adrenergic receptor kinase 1 (Homo sapiens), P25098 | FAM-aptamer displacement from GRK2 | inhibition of aptamer binding, % at 10 µM | 330,000 compounds, 0.59% hits | AID 488847, 2010;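 active means inhibition of aptamer binding above 40%, roughly 3 SD of noise, on plates passing a quality check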;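 further: median bead fluorescence of bound FAM aptamer so fluorescent compounds give negative values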
MEKK2 WT-MEK5 – modulators of MEK5 binding to wildtype MEKK2, primary screen, biochemical, multiplex bead flow cytometry, Alexa488-MEK5; Mitogen-activated protein kinase kinase kinase 2 (Homo sapiens), Q9Y2U5; Alexa488-MEK5 binding to MEKK2 WT; actives lie on both sides; binding response (% of control), % at 10 µM; 290,000 compounds, 1.1% hits; AID 1531, 2009; in the data active means binding response below about 67% or above about 130%
MEKK2 mut-MEK5 – MEK5 binding signal on mutant MEKK2 PB1, primary screen, biochemical, multiplex bead flow cytometry, Alexa488-MEK5; Alexa488-MEK5 binding to MEKK2 mutant; percent response, % at 10 µM; 290,000 compounds, 0.35% hits; in the data active means percent response above about 24%, passing the limit was not always enough
MEKK2wt confirm – modulators of MEK5 binding to wildtype MEKK2, confirmation, biochemical, single concentration, multiplex bead flow cytometry | Alexa488-MEK5 binding to MEKK2 WT; actives lie on both sides | shares compounds with MEKK3 PB1 HTS | AID 1892, 2009 | binding response (% of control), % at 10 µM | 5,900 compounds, 2.4% hits; in the data active means binding response below about 16% or above about 210%; inactive means in between
MEKK2mut-MEK5 – mutant MEKK2 PB1-MEK5 binding signal retest – biochemical, single concentration, multiplex bead flow cytometry, confirmation; shares compounds with MEKK3 PB1 HTS; Alexa488-MEK5 binding to MEKK2 mutant; percent response, % at 10 µM; 5,900 compounds, 2% hits; AID 1893, 2009; in the data active means percent response mostly above about 71%, no sharp cut-off; inactive means mostly below about 38%;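 further: higher means compound restores mutant binding toward wildtype level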
MEKK3 confirm – MEKK3 wild-type PB1 binding to MEK5, inhibitors, confirmation, biochemical, bead multiplex flow cytometry, single concentration, wildtype | shares compounds with MEKK3 PB1 HTS | Alexa488-MEK5 binding to MEKK3; hits give low values | binding response (% of control), % at 10 µM | 5,900 compounds, 1.8% hits | AID 1894, 2009;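 active means binding response below 72% of control, or above a set upper limit, though filed actives all read lower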;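 further: 100% = DMSO only wells and 0% = binding blocked by excess unlabeled MEK5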
Numbers without * were called inactive; / = no result shown; [ ] = remark or other dose. A selection: hits, their analogues and other compounds. The true share with any hit is near 2.5%.

SMILES	MEKK3 PB1 HTS	GRK2 inh	MEKK2 WT-MEK5	MEKK2 mut-MEK5	MEKK2wt confirm	MEKK2mut-MEK5	MEKK3 confirm
CCCCCN(C(=O)CCC(=O)OCc1ccccc1F)c1c(N)n(CCCC)c(=O)[nH]c1=O	/	2.0	/	/	/	/	/
Cc1cc(C)cc(OCC(=O)N2CCCCCC2)c1	105.0	0.0	109.0	6.0	/	/	/
COc1ccc(CCNS(=O)(=O)CC23CCC(CC2=O)C3(C)C)cc1OC (stereo not drawn)	114.0	0.0	118.0	29.0*	101.0	0.0	103.0
Cc1c(C)n(C)c2ccc(C(=O)NCCCN3CCCCC3C)cc12 (stereo not drawn)	108.0	0.0	178.0*	35.0*	/	/	/
COc1cc2ccccc2cc1C(=O)N(CCN(C)C)c1nc2c(C)cccc2s1	103.0	0.0	129.0	18.0	/	/	/
CN(C)CCCN(C(=O)COc1ccc(Cl)cc1)c1nc2ccc(F)cc2s1	103.0	0.0	122.0	2.0	/	/	/
CC(C)=CCC/C(C)=C/CC(C)(C)CNCCN1CCNCC1	119.0	0.0	163.0*	21.0	111.0	12.0	105.0
CC(=O)Nc1ccc(C(=O)OCC(=O)NCc2ccccc2)cc1	92.0	2.0	91.0	-5.0	/	/	/
CSCC(=O)N1CCC(n2nccc2NC(=O)CCCc2ccccc2)CC1	96.0	4.0	100.0	4.0	/	/	/
N#Cc1c(C(F)(F)F)cc(-c2ccccc2)[nH]c1=O	127.0*	2.0	122.0	4.0	106.0	5.0	107.0
COc1ccccc1NS(=O)(=O)c1cc(C(=O)N2CCCC2)ccc1C	/	1.0	/	/	/	/	/
Cc1sc2nc(SCC(=O)NCCCO)n(-c3ccccc3)c(=O)c2c1C	104.0	1.0	110.0	8.0	/	/	/
COc1ccc(-c2n[nH]c(C)c2-c2cscn2)c(O)c1	133.0*	1.0	130.0	29.0	101.0	-12.0	98.0
CC(=O)N1N=C(c2ccc(NS(C)(=O)=O)cc2)CC1c1ccc2nccnc2c1 (stereo not drawn)	104.0	2.0	97.0	-7.0	/	/	/
CCCC1O[C@@H]2C[C@H]3[C@@H]4CCC5=CC(=O)C=C[C@]5(C)[C@H]4[C@@H](O)C[C@]3(C)[C@]2(C(=O)CO)O1 (stereo partly drawn)	70.0*[inhibitor]	2.0	103.0	2.0	103.0	0.0	103.0
O=c1[nH]c(Nc2ccc(F)cc2)cc2ccccc12	104.0	23.0	104.0	5.0	/	/	/
Cc1ccc(N/C(CSC(N)=O)=N/S(=O)(=O)c2ccccc2)cc1	125.0*	1.0	116.0	4.0	99.0	-2.0	105.0
CCc1cccc2cc3c(N)c(C(=O)Nc4ccc(S(=O)(=O)N5CCCC5)cc4)sc3nc12	154.0*	5.0	67.0	4.0	87.0	-13.0	99.0
O=C1CCC/C1=C\Nc1ccc(Cl)c([N+](=O)[O-])c1	102.0	1.0	103.0	5.0	/	/	/
COc1ccccc1N1CCN(C2CCN(S(=O)(=O)c3ccc4ccccc4c3)CC2)CC1	103.0	0.0	145.0*	3.0	118.0	1.0	92.0
O=S(=O)(NCc1cc(-c2ccccc2)no1)c1ccccc1	101.0	0.0	97.0	0.0	/	/	/
O=C(Nc1ccccc1)C(c1ccccc1)c1ccccc1	102.0	0.0	98.0	-2.0	/	/	/
CCCCCCCN(C(=O)CCl)c1cccc(C)c1	127.0	2.0	103.0	-1.0	/	/	/
Oc1ccc2ccccc2c1-c1sc(Nc2ccccc2)n[n+]1-c1ccc(F)cc1	95.0	0.0	70.0	-10.0	/	/	/
COc1ccccc1C(=O)NCCC(=O)NCCC12CC3CC(CC(C3)C1)C2	106.0	0.0	102.0	2.0	/	/	/
SMILES	MEKK3 PB1 HTS	GRK2 inh	MEKK2 WT-MEK5	MEKK2 mut-MEK5	MEKK2wt confirm	MEKK2mut-MEK5	MEKK3 confirm
O=C(Nc1cc(Cl)ccc1F)C1=COCCO1	/	0.0	/	/	/	/	/
Cc1ccc(C(=O)N[C@H](C(=O)OCC(=O)NC2CCS(=O)(=O)C2)C(C)C)cc1 (stereo partly drawn)	132.0*	0.0	110.0	0.0	105.0	17.0	103.0
COC(=O)C1(c2ccccc2)NC(c2cccs2)C2C(=O)N(c3ccccc3)C(=O)C21 (stereo not drawn)	99.0	0.0	101.0	1.0	/	/	/
Cc1cc(C)c[n+](-c2nc3ccccc3nc2[N-]S(=O)(=O)c2ccc(Cl)cc2)c1	137.0*	0.0	111.0	0.0	103.0	2.0	103.0
CCN(CC)CCOC(=O)c1ccc(NC(=O)CCCN2C(=O)/C(=C\c3cccs3)SC2=S)cc1	102.0	0.0	154.0*	17.0	147.0	28.0	93.0
COc1ccc(C2/C=C\CN(C(=O)C3CCCC3)[C@H](Cc3ccccc3)C(=O)N2Cc2ccc(F)cc2)cc1 (stereo partly drawn)	133.0*	1.0	151.0*	1.0	101.0	-6.0	100.0
CCOc1ccc(/C=N/Nc2ccc(C(F)(F)F)cc2[N+](=O)[O-])cc1O	106.0	1.0	93.0	-6.0	/	/	/
CC(C(=O)Nc1ccccc1Sc1ccccc1)N(c1ccccc1)S(C)(=O)=O (stereo not drawn)	101.0	1.0	96.0	0.0	/	/	/
Cn1c(CCNC(=O)c2ccccc2)nc2ccccc21	82.0	1.0	90.0	-3.0	/	/	/
CNC[C@@H](Cc1ccccc1)NC[C@@H](CC1CCCCC1)NCCCc1ccccc1	115.0	/	244.0*	44.0*	163.0	37.0	99.0
Cc1ccccc1OCC(=O)NCCN1CCCC1	98.0	0.0	109.0	2.0	/	/	/
COc1cc2c3nnc(-c4ccccc4)c-3cn(Cc3ccc(F)cc3)c2cc1OC	99.0	0.0	166.0*	36.0	187.0	48.0	113.0
Cc1nn(CC2CC2)c(=O)n1-c1cccc(Cl)c1	154.0*	1.0	133.0	5.0	97.0	-5.0	98.0
C(=C\c1ccco1)/C1=NN(c2ccccc2)C(c2ccco2)C1 (stereo not drawn)	129.0*	0.0	78.0	2.0	98.0	-3.0	102.0
C=CCNC(=O)Nc1cc(Cl)ccc1OC	102.0	2.0	104.0	4.0	/	/	/
OC[C@@H]1[C@@H](c2ccccc2)C(c2cccc(Cl)c2)=NN1c1ccccc1	/	1.0	/	/	/	/	/
CCOC(=O)c1n[nH]c2ccccc12	/	1.0	/	/	/	/	/
Cc1ccccc1COc1ccc(-c2nn[nH]n2)cc1	105.0	0.0	108.0	9.0	/	/	/
